Data on 19 compounds can be found in PubChem BioAssay.

One may read the viability as a read-out of living cells in per cent, often relative to untreated cells. As usually defined, the inhibition is the change of the read-out against control, counted positive when it falls.

Experiment [1] in a line: compounds altering circadian rhythm period length – cell-based, LOPAC library, luminescence reporter (AID 2774; call rule not given here;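 also: values are relative to mean of DMSO wells on each plate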). The note with it: circadian reporter cells, at 7 µM, actives lie on both sides.
Experiment [2] is described as follows: viability loss with induced miR-34 in A549 – imaging, A549 dox-inducible miR-34, nuclei and caspase counts, primary screen (AID 1347080). The settings on record: A549 miR-34 inducible, Hoechst nuclei count, 48 h.
Experiment [3] can be described thus: galactose survival enhancers in mitochondrial complex I cybrids – cell-based, galactose medium, ATP luminescence, primary screen (AID 1645843;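 active = z-score of at least 1.8 in each of two replicates, scored against plate mean and spread of sample wells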;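 also: positive z means more ATP and so rescue of galactose-driven cybrid death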). The settings on record: complex I mutant cybrid cells, 72 h, stronger effect = higher value.
Experiment [4] in a line: compounds altering viability of human ES cells (AID 493140; call rule not given here;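 also: cells exposed to compounds for four days before counting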). The note with it: human embryonic stem cell survival screen; stronger effect = higher value.
Experiment [5] is described as follows: P. berghei load reduction in hepatocytes – cell-based, HepG2, luciferase luminescence, HepG2 viability, primary screen (AID 624349; in the data active = parasite load remaining mostly below about 12%, no sharp cut-off; inactive = mostly above about 10%;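 also: 100% = mean of DMSO negative control wells on the same plate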). The note with it: P. berghei liver stage in HepG2, luciferase luminescence, concentration not given here; parasite load remaining: stronger effect = lower value; viability: measured here: HepG2 viability without parasites.
The subject of experiment [6] is Hepatitis C virus NS3 helicase. As to the kind of experiment: blockers of NS3h binding to ssDNA – biochemical, fluorescence polarization, LOPAC1280 library, primary screen (AID 687035; in the data active = inhibition above about 37%). The note with it: Purified HCV NS3 helicase, Cy5-dT15 ssDNA binding fluorescence polarization; stronger effect = higher value; concentration not given here. (In general: Fluorescence polarisation rises when a labelled molecule tumbles more slowly, as on binding a larger partner.)

Experiment [7] can be described thus: compounds altering Cy5-DNA-NS3h complex signal – biochemical, LOPAC1280, artefact control for HCV NS3 helicase inhibitor project (AID 687037; call rule not given here). The settings on record: Cy5-DNA-NS3h complex fluorescence interference counterscreen.
Experiment [8] can be described thus: signal quenchers or enhancers, Cy5 substrate/SSB – biochemical, NIH Clinical Collection, E. coli SSB, artefact control for HCV NS3 helicase inhibitor project (AID 743268; call rule not given here). The note with it: Cy5-oligo bound E. coli SSB, fluorescence interference.
The subject of experiment [9] is Hepatitis C virus NS3 helicase. As to the kind of experiment: blockers of NS3h binding to DNA – biochemical, fluorescence polarization, NIH Clinical Collection, primary screen (AID 743270; call rule not given here). The note with it: NS3 helicase binding to Cy5-dT15 DNA, stronger effect = higher value, concentration not given here.
Experiment [10] has as its target Single-stranded DNA-binding protein (Escherichia coli (strain K12)) (UniProt P0AGE0). As to the kind of experiment: SSB-ssDNA binding inhibitors – biochemical, fluorescence polarization, NIH Clinical Collection, counter-screen for HCV NS3 helicase inhibitor project (AID 743271; in the data active = inhibition above about 28%). The note with it: E. coli SSB-DNA binding, stronger effect = higher value, concentration not given here.

Experiment [11] in a line: compounds distorting NS3 helicase fluorescence signal – biochemical, NIH Clinical Collection, artefact control for HCV NS3 helicase inhibitor project (AID 743272; call rule not given here;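 also: HCV NS3 helicase with a Cy5 labelled single stranded DNA probe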). The settings on record: fluorescence interference counterscreen, HCV NS3 helicase assay; stronger effect = lower value. (In general: A counterscreen serves to expose hits that act by an unwanted route or on another target.)

Experiment [12] concerns the target ATP-dependent translocase ABCB1 (Homo sapiens) (UniProt P08183). Briefly: P-glycoprotein substrate transport blockade – cell-based (AID 377; in the data active = fluorescence slope change above about 50%). The settings on record: MDR1-expressing cells, fluorescent substrate accumulation slope; stronger effect = higher value; concentration not given here.
[13] abbreviates: measured here: relative caspase fold change +Dox/-Dox.
[14] abbreviates: measured here: total cells with miR-34 induction, stronger effect = lower value.
The mark [15] stands for this setting: measured here: total cells without miR-34 induction.
[16] abbreviates: stronger effect = lower value, cell number ratio, induced over uninduced.

Structures are written as SMILES. Values joined by “and” are separate entries in the source; they are usually repeats but may differ in a detail not shown here. Identical values can stand only once. Inconclusive results are not listed. Active and inactive are the calls of the source.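 The calls were made as follows, unless noted: active = compounds whose cell count with miR-34 switched on is under 0.7 times the count with it off; inactive = the rest.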

Sequence of ATP-dependent translocase ABCB1 (Homo sapiens) (P08183 whole entry, looked up): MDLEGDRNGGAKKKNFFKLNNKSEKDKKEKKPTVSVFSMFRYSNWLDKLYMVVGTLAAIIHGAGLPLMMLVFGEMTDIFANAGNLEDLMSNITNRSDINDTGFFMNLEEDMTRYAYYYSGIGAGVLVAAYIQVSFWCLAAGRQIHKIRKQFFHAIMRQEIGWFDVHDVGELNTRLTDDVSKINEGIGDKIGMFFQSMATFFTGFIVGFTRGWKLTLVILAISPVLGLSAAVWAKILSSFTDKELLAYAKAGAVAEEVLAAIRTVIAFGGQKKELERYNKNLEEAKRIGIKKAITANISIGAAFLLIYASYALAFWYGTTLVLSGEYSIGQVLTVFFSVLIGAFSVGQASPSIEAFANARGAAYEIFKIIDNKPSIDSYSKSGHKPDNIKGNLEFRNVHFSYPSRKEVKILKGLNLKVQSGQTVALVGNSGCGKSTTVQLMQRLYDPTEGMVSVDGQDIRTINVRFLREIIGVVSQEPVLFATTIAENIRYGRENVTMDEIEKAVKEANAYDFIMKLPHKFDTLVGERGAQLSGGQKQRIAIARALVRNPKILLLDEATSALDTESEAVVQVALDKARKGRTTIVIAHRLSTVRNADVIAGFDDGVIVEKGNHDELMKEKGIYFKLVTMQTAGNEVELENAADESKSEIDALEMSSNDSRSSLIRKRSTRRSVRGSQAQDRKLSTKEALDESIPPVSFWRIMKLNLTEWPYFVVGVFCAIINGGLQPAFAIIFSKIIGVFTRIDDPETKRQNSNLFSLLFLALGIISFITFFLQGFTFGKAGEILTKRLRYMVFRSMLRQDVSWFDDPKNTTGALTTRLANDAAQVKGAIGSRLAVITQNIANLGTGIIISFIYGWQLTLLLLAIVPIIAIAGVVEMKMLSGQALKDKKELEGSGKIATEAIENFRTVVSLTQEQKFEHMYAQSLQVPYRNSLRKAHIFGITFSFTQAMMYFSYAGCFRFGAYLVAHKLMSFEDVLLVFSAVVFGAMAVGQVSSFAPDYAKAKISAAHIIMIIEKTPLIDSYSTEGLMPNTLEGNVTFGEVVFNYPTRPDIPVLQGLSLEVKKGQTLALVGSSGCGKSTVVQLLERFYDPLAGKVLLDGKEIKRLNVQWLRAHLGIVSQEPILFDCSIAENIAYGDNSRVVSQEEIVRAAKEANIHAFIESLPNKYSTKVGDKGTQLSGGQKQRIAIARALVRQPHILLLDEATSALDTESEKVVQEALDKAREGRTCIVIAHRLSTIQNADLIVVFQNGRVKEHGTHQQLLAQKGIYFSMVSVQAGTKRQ

As to `C[C@H]1C2Cc3ccc(O)cc3C1(C)CCN2CC1CC1` (stereo not given in full), the period change in [1] was -0.055 h (inactive). Besides, the results for the fold change in experiment [2] (stronger effect = lower value) and in experiment [2] (setting [13]) were 0.949 (inactive) and 1.14, respectively. The figures for the cell count in experiment [2] (setting [14]) and in experiment [2] (setting [15]) were 10600 and 11200, respectively. Besides, the z-score in experiment [3] was -0.12 (inactive).

For the compound `CN1C2CCCC1CC(=O)C2`, in [4], the survival is 10.2 (inactive). Moreover, in experiment [5], the parasite load remaining is 169% (inactive) and 77.1% (inactive). Also, the viability in [5] is 110% and 77.5%. The fold change was 0.891 (inactive) in experiment [2] (setting [16]) and 1.28 in experiment [2] (setting [13]). For the same compound, the figures for the cell count in experiment [2] (setting [14]) and in experiment [2] (setting [15]) were 9180 and 10300, respectively.

`C[C@]12CCC3C(CCC4=CC(=O)CC[C@@]43C)C1CCC2O` (stereo not given in full): the fold change is 0.881 (inactive) in experiment [2] (stronger effect = lower value) and 1.72 in [2] (setting [13]). Besides, the values for the cell count in experiment [2] (setting [14]) and in experiment [2] (setting [15]) were 8500 and 9660, respectively. Moreover, the z-score in experiment [3] is 0.515 (inactive).

Consider `Oc1ccc2c3c1OC1C(O)CC[C@@]4(O)C(C2)N(CC2CCC2)CC[C@]314` (stereo not given in full), for which the fold change was 0.877 (inactive) in experiment [2] (stronger effect = lower value) and 1.82 in [2] (setting [13]). Besides, the cell count in [2] (setting [14]) is 8530; in experiment [2] (setting [15]), 9720. Further, in [3], the z-score was 0.8 (inactive).

As to `CCCCCCCCCCCCCCCC(=O)OC[C@H](COP(=O)([O-])OCC[N+](C)(C)C)OC(C)=O`, the survival in [4] was 57 (inactive). For the same compound, the fold change in experiment [2] (stronger effect = lower value) was 0.988 (inactive); in experiment [2] (setting [13]), 1.32. Further, the values for the cell count in [2] (setting [14]) and in experiment [2] (setting [15]) were 5610 and 5670, respectively.

As to `CC(C)(O)[C@@H]1[C@H]2OC(=O)[C@@H]1[C@]1(O)C[C@H]3O[C@]34C(=O)O[C@H]2[C@]14C` (tested in a mixture with another compound), the period change in [1] was -0.105 h (inactive). Further, in experiment [5], the parasite load remaining was 96.3% (inactive). For the same compound, the viability in [5] is 67.1%. Moreover, the figures for the inhibition in [6], in experiment [9] and in [10] were -5% (inactive), 0.4% (inactive) and -0.1% (inactive), respectively. In addition, the fluorescence ratio (interference) in [7] is 1 (inactive). Besides, the fluorescence ratio is 1 (inactive) in experiment [8] and 0.9 (inactive) in experiment [11]. Also, the figures for the fold change in experiment [2] (stronger effect = lower value) and in experiment [2] (setting [13]) were 1.06 (inactive) and 1.05, respectively. The values for the cell count in experiment [2] (setting [14]) and in experiment [2] (setting [15]) were 11200 and 10500, respectively. For the same compound, the z-score in experiment [3] is 0.54 (inactive).

On to `C[C@]12CCC3C4CCC(=O)C=C4CCC3C1CCC2O` (stereo not given in full), for which the fold change in [2] (stronger effect = lower value) was 0.894 (inactive); in experiment [2] (setting [13]), 1.48. Moreover, the cell count in experiment [2] (setting [14]) was 7980; in [2] (setting [15]), 8920. Also, in [3], the z-score was -0.31 (inactive).

`CCCCC/C=C\C/C=C\C/C=C\C/C=C\CCCC(=O)NCCc1ccc(O)c(O)c1`: the survival in [4] is 69.6 (inactive). Besides, the fold change was 0.953 (inactive) in experiment [2] (setting [16]) and 1.09 in experiment [2] (setting [13]). Also, the results for the cell count in experiment [2] (setting [14]) and in [2] (setting [15]) were 5250 and 5510, respectively.

Take `C[C@]12CCC(O)CC1=CCC1C2CC[C@]2(C)C(=O)CCC12` (stereo not given in full): the fold change in [2] (stronger effect = lower value) was 1.16 (inactive); in experiment [2] (setting [13]), 1.21. Also, the values for the cell count in [2] (setting [14]) and in [2] (setting [15]) were 7950 and 6860, respectively. Further, the z-score in experiment [3] was -0.11 (inactive).

Turning to `CC1CCCC(O)CCCCCc2cc(O)cc(O)c2C(=O)O1` (stereo not given), the fold change was 0.901 (inactive) in experiment [2] (stronger effect = lower value) and 1.75 in experiment [2] (setting [13]). In addition, the cell count came to 8720 in experiment [2] (setting [14]) and 9680 in [2] (setting [15]). In addition, the z-score in experiment [3] is -0.095 (inactive).

As to `CN1C(CC(O)c2ccccc2)CCCC1CC(O)c1ccccc1` (stereo not given), the survival in experiment [4] was 5.42 (inactive). Also, the parasite load remaining in [5] was 93.7% (inactive) and 75.5% (inactive). For the same compound, the viability in experiment [5] was 96.2% and 77.8%. Further, the fold change in [2] (stronger effect = lower value) was 0.827 (inactive); in experiment [2] (setting [13]), 1.06. The cell count amounted to 8680 in experiment [2] (setting [14]) and 10500 in experiment [2] (setting [15]).

As to `C/C=C1/C[N+]2(C)CCC34C(=C(C=O)[C@H]1C[C@@H]32)Nc1ccccc14` (stereo not given in full), the fluorescence slope change in experiment [12] is 21.2% (inactive). The survival in [4] was 3.83 (inactive). The parasite load remaining in experiment [5] was 95% (inactive). Also, in experiment [5], the viability came to 101%. The fold change is 0.931 (inactive) in experiment [2] (stronger effect = lower value) and 1.21 in experiment [2] (setting [13]). In addition, the cell count came out at 8700 in experiment [2] (setting [14]) and 9340 in [2] (setting [15]).

With `CNC1CC(c2ccc(Cl)c(Cl)c2)c2ccccc21` (stereo not given), the fold change in experiment [2] (setting [16]) was 0.956 (inactive); in experiment [2] (setting [13]), 1.45. Further, the cell count in experiment [2] (setting [14]) is 5010; in [2] (setting [15]), 5240. Besides, the z-score in experiment [3] was -1.44 (inactive).

As for `CCCCC/C=C\C/C=C\C/C=C\C/C=C\CCCC(=O)N[C@H](C)CO`, in [4], the survival was 87.2 (inactive). Besides, the fold change in [2] (stronger effect = lower value) is 0.941 (inactive) and 1.01 (inactive); in experiment [2] (setting [13]), 0.931 and 0.764. In addition, the cell count in experiment [2] (setting [14]) is 5390 and 6000; in experiment [2] (setting [15]) it was 5730 and 5950.

Consider `OC[C@H]1O[C@@H](n2cnc3cc(Cl)c(Cl)cc32)C(O)[C@H]1O` (stereo not given in full), for which the survival in [4] was 56.1 (inactive). In addition, the fold change is 0.916 (inactive) in experiment [2] (stronger effect = lower value) and 0.917 in experiment [2] (setting [13]). Further, the cell count was found to be 1540 in [2] (setting [14]) and 1680 in experiment [2] (setting [15]).

As for `CC(C)[C@]12OC1C1O[C@]13[C@]1(OC1CC1C4=C(CC[C@@]13C)C(=O)OC4)C2O` (stereo not given in full), the fold change in experiment [2] (setting [16]) was 0.971 (inactive); in experiment [2] (setting [13]), 1.93. Further, the cell count in [2] (setting [14]) is 2260; in [2] (setting [15]) it was 2320. Besides, the z-score in [3] was -1.85 (inactive).

As for `NC(Cn1oc(=O)[nH]c1=O)C(=O)O` (stereo not given), the period change in [1] was -0.055 h (inactive). The fold change in experiment [2] (stronger effect = lower value) was 0.991 (inactive); in experiment [2] (setting [13]) it was 0.896. In addition, the cell count in [2] (setting [14]) came to 10000; in [2] (setting [15]) it was 10100. The z-score in experiment [3] is 0.64 (inactive).

For the compound `CC(C)(O)C1C2OC(=O)C1[C@]1(O)CC3O[C@]34C(=O)OC2[C@]14C` (stereo not given in full) (tested in a mixture with another compound), the fold change in [2] (stronger effect = lower value) was 0.954 (inactive); in experiment [2] (setting [13]), 1.55. Also, the cell count in experiment [2] (setting [14]) is 9380; in experiment [2] (setting [15]) it was 9830. The z-score in experiment [3] was 0.86 (inactive).

On to `C=C1C/C(=C/C)C(=O)O[C@@H]2CCN3CC=C(COC(=O)[C@]1(C)O)[C@H]23`, for which the survival in experiment [4] was 10.6 (inactive). Moreover, the parasite load remaining in experiment [5] was 91.1% (inactive) and 73.7% (inactive). Moreover, the viability in experiment [5] is 125% and 77.7%. Besides, the fold change in experiment [2] (stronger effect = lower value) is 0.88 (inactive); in experiment [2] (setting [13]) it was 1.73. Also, the figures for the cell count in experiment [2] (setting [14]) and in [2] (setting [15]) were 9540 and 10800, respectively.
